Here are results for 28 molecules from PubChem BioAssay AID1671193 (National Center for Advancing Translational Sciences (NCATS), 2021).

Hit rate of the full screen: of about 150,000 compounds, about 180 (0.12%) were called active. Inconclusive results (about 6%) are left out. Shown is part of a subset that was picked to be rich in actives. Entries that show only a call come without a potency. Values without a mark were called inactive. The call rests on the fitted dose curve; in most records, active means well fitted cell-killing curve with a large enough effect; inconclusive means small, poorly fitted or top-dose-only effect, or effect the other way; inactive means flat fitted curve, though single readings scatter.
Potency means the concentration at half of the fitted maximal effect.

A short description of the assay: GF-AFC viability counterscreen for inhibitors of alpha-synuclein gene (SNCA) expression. Further: nearly all actives have a fitted effect of over 30% in size. The following applies: HEK-293-SNCA-luc viability, GF-AFC fluorescence, 24 h; series mostly up to 57.1 µM. From the text: Assay Submitter (PI): Daniel R. Scoles Ph.D.
Department of Neurology, University of Utah, Salt Lake City, Utah
Accumulation of alpha-synuclein is a main underlying pathological feature of Parkinson's disease (PD) and alpha-synucleinopathies, for which lowering expression of the alpha-synuclein gene (SNCA) is a potential therapeutic avenue. Using a cell-based luciferase reporter of SNCA expression we performed a quantitative high throughput screen (qHTS) of 155,885 compounds in dose response. The screening assay was generated using genome editing to insert the luciferase gene downstream and in frame of the SNCA gene in HEK-293 cells (1). A viability counterscreen using GF-AFC was used to eliminate cytotoxic and false positive compounds. After in silico analysis (clustering, removal of frequent hitter nuisance chemotypes), inhibitor compounds from the primary screen were selected for follow up and re-tested at 11-doses in the SNCA-luc cells (luciferase and GF-AFC confirmation), and in CMV-luc expressing cell line to flag general transcriptional repressors.
Described herein are the results of the GF-AFC viability counterscreen for SNCA inhibitors; inactivity (no decrease in fluorescence signal, not cytotoxic) is the desired output for this assay.
1. Dansithong, W., Paul, S., Scoles, D. R., Pulst, S. M., and Huynh, D. P. (2015) Generation of SNCA Cell Models Using Zinc Finger Nuclease (ZFN) Technology for Efficient High-Throughput Drug Screening. PLoS ONE 10, e0136930.
SEQUENCE No. (e.g., 1, 2, 3, etc.); […] (e.g., Cells, Incubation, Reagent, etc.); VALUE; DESCRIPTION
1; Cells; 4 uL; Dispense 1500 HEK-293-SNCA-luc cells/well into Greiner 1536-well white / solid bottom tissue culture treated plate. The plate was covered with metal lids with gas-exchange holes.
2; Incubate; 24 hours; Incubate at 37C, 5% CO2, 95% RH.
3; Compounds; 23 nL; Compounds and controls were transferred via a Kalypsys Pin Tool (Wako USA) equipped with a 1536-slotted pin array. The plate was covered with metal lids with gas-exchange holes.
4; Incubate; 24 hours; Incubate at 37C, 5% CO2, 95% RH.
5; Dispense; 1 uL; Dispense Gly-Phe-7-amino-4-trifluoromethylcoumarin (GF-AFC, prepared at 125 uM in PBS) was added. The plate was covered with metal lids with gas-exchange holes.
6; Incubate; 30 min; Incubate at 37C, 5% CO2.
7; Detector; Fluorescence; Measure fluorescence with ViewLux microplate reader (PerkinElmer) equipped with 405/10 excitation and 540/25 emission filters.
8; Dispense; 3 uL; Dispense ONE-Glo ([…]) lucifase detection reagent was added to each well. Plates were covered with metal lids with gas-exchange holes.
9; Incubate; 15 min; Incubate at room temperature.
10; Detector; Luminescence; Measure luminescence with ViewLux microplate reader (PerkinElmer) equipped with clear filters.
NOTES (numbers refer to sequence above)
1; HEK-293-SNCA-luc were cultured and suspended in phenol-red free DMEM (4.5 g/L glucose, 25 mM HEPES, cat #21063 (Thermo)).
3; Compounds were added to the assay plate in an 11-point intra plate dose response, 1:3 titration in DMSO with a final concentration range of […]. Vehicle-only plates, with DMSO being pin-transferred to every well, were inserted at the beginning of screening runs to confirm expected assay performance. Activity was normalized to wells containing medium only (-100% activity, full inhibition) and SNCA-luc cells treated with DMSO vehicle control (0% activity), contained on the same plate as test samples.
10; Signals were analyzed, and dose-response curves were fit using the Hill equation. Compounds in curve classes -1.1, -1.2, -2.1, -2.2 in the SNCA-luc assay were considered active. Compounds were eliminated from further consideration if also active (curve class -1.1, -1.2, -1.3, -1.4, -2.1, -2.2, -2.3, -2.4) in the GF-AFC cytotoxicity assay.
Consider `Cc1ccnc(NC(=O)C2CC(=O)N(c3n[nH]c4cc(Br)ccc34)C2)c1` (stereo not drawn), for which the Potency entry is “inactive”.
As to `CCSc1ncc(Cl)c(C(=O)Nc2cc(C)ccc2C)n1`, the Potency entry is “inactive”.
Still for that read-out and setting: next, `COc1ccc(-c2nc(C(C)C)nc3c2CCN([S+](=O)([O-])c2cccc(C(F)(F)F)c2)CC3)cc1`: “inactive”; `O=C(COc1ccc(F)cc1)NC1CCN(c2cc(-c3ccccc3)[nH]n2)CC1`: “inactive”.
As for `Cc1ccc(C(=O)N2C[C@@H](CO)[C@H](c3ccncc3)C2)c(C)c1`, the Potency entry is “inactive”.
On the same count and under the same terms, under `O=C(CCc1ccnc(N2CCCC2)c1)N1CCN(c2ccccc2)CC1` stands “inactive”.
Regarding `Cc1ccc(C(=O)N2CCCC(c3nc(C4CCOCC4)no3)C2)cn1` (stereo not drawn), the Potency entry is “inactive”.
Consider `COc1ccc(-n2nc(C)c([C@@H]3C=C[C@@H](NC(=O)Nc4ccccc4)C3)c2C)cc1`, for which the Potency result is “inactive”.
For `COC[C@@H]1[C@H](NC(=O)C2(Cn3ccnc3)CC2)[C@@H]2CCO[C@H]12`, the Potency entry was “inactive”.
Still for that read-out and setting: under `O=C(Nc1ccccc1)N1CCC(C(=O)N2CCCC(c3nc4ccncc4[nH]3)C2)CC1` (stereo not drawn) stands “inactive”; under `CCCN(Cc1nccn1C)C(=O)c1ccccc1C1CCNC1` (stereo not drawn), “inactive”; under `COC(=O)CNC(=O)C1CCCN1Cc1ccc(-c2cc(C)cc(C)c2)cc1` (stereo not drawn), “inactive”.
On the same count and under the same terms, under `O=C(c1ccon1)N1CC[C@@H]2[C@@H](CCC(=O)N2CC2CCNCC2)C1` stands “inactive”.
Still for that read-out and setting: under `CCN1CCN(C(=O)c2cn3cc(-c4ccc(C(F)(F)F)cc4)sc3n2)CC1` stands “inactive”; under `O=C1Nc2ccccc2CC12CCCN2Cc1ccccc1` (stereo not drawn), “inactive”; under `Cc1noc(C)c1CNC(=O)[C@H]1CN(Cc2ccccc2)C[C@H]1C(=O)O`, “inactive”.
As to `O=C(C1CCCC1)N1C[C@@H](CO)[C@H](c2ccncc2)C1`, the Potency is 20 µM (active).
Take `Cc1ccc(S(=O)(=O)N2CCCC(Cn3c(C4CC4)nc4cccnc43)C2)cc1C` (stereo not drawn): the Potency result is “inactive”.
On to `COc1nc2nc(CC3CC3)n(C)c2cc1-c1cccc(NC(C)=O)c1`, for which the Potency entry is “inactive”.
With `Cc1cccc(C(=O)N2CCC(OC3CCN(Cc4ccccc4)CC3)CC2)c1`, the Potency entry is “inactive”.
As to `COc1ccc(-c2cc(-c3cnc4[nH]ccc4c3)cn3cncc23)cn1`, the Potency entry was “inactive”.
Take `Cc1ccc(OCc2nc(C3CCN(C(=O)Cc4cccc(F)c4)CC3)no2)cc1`: the Potency result was “inactive”.
Same read-out and setting: next, `CCC1Oc2ccc(NC(=O)c3c(F)cccc3F)cc2CN(CCc2ccc(F)cc2)C1=O` (stereo not drawn): “inactive”.
For the molecule `O=C(NC1CCN(c2ccnc3ccnn23)C1)c1ccccc1F` (stereo not drawn), the activity change, negative = cytotoxicity is 2.27% [at 87.6 µM].
In the case of `O=C([C@H]1CCCN1C(=O)c1ccc(Cl)nc1)N1CCCC(c2nc3ccncc3[nH]2)C1` (stereo partly drawn), the Potency result was “inactive”.
As to `Cc1c(C(F)(F)F)nc(-c2ccc(CN3CCNCC3)cc2)[nH]c1=O`, the Potency entry was “inactive”.
In the case of `CCOc1ccc(NC(=O)CN(Cc2ccccc2)S(=O)(=O)c2ccc(Cl)cc2)cc1`, the Potency entry is “inactive”.
For `COCC(=O)N[C@H]1C[C@H]2C(=O)Nc3ccc(/C=C/c4ccc(OC)cc4)cc3C(=O)N2C1`, the Potency entry was “inactive”.
